For some of these results: Entries with a potency or affinity are not part of this list.
Experiments:
Set-up in all cases: scale not given: direction of the effect not stated beside the values
[1] = biological target: Protein translocase subunit SecA (Escherichia coli (strain K12)) (UniProt P10408); assay: Assay to Identify E. coli SecA ATPase Inhibitors; type: functional; details: 30 µM
[2] = biological target: T1, Ubiquitin-activating enzyme e1, putative (Leishmania donovani (strain BPK282A1)) (UniProt E9BSI1); assay: Leishmania donovani Ubiquitin Activating Enzyme (LdE1); type: functional; details: 30 µM
T1 sequence (whole entry): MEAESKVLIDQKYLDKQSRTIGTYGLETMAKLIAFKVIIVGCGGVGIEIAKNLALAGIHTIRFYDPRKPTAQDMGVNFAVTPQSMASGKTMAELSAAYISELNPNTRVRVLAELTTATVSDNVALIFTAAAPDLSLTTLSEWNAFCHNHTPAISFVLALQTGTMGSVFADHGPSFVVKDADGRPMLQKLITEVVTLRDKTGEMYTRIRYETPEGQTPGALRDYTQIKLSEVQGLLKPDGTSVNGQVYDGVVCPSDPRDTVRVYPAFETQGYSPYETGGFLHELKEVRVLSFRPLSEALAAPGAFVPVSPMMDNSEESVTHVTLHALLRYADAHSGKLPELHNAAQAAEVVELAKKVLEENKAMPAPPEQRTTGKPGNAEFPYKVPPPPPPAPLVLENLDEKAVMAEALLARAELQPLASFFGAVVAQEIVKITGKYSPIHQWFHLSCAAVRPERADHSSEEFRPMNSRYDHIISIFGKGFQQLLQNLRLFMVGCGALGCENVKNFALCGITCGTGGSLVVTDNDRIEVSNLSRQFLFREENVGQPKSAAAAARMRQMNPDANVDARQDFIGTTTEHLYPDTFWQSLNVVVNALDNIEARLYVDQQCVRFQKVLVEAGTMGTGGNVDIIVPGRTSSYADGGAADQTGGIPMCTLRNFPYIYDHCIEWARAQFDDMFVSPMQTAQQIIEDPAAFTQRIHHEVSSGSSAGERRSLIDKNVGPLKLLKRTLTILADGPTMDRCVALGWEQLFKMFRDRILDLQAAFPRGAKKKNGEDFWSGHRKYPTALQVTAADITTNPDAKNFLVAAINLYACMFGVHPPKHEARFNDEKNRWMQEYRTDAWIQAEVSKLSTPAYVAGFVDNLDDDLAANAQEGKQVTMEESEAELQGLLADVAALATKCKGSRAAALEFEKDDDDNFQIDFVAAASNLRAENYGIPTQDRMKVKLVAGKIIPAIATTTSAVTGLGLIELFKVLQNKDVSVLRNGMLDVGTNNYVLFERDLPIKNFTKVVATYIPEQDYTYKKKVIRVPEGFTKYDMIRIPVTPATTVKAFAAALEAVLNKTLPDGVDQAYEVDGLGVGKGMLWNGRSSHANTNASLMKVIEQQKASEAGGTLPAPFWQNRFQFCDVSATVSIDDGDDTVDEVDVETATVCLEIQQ

[3] = biological target: AMP-activated protein kinase, AMPK (Homo sapiens) (UniProt P54646+O43741+P54619+Q9UGJ0+Q9Y478+Q13131+Q9UGI9); assay: AMP-dependent Kinase enzyme assay. An in vitro enzyme assay that detects ADP turnover that is directly proportional to AMPK activity. This uses naive AMPK that is activated during the assay with MK-8722; type: functional; details: 30 µM
[4] = biological target: Sialic acid-binding Ig-like lectin 9 (Homo sapiens) (UniProt Q9Y336); assay: Hs-Siglec9 ALPHAscreen SOP 20170721; details: 10 µM
Sialic acid-binding Ig-like lectin 9 (Homo sapiens), sequence (Q9Y336 whole entry): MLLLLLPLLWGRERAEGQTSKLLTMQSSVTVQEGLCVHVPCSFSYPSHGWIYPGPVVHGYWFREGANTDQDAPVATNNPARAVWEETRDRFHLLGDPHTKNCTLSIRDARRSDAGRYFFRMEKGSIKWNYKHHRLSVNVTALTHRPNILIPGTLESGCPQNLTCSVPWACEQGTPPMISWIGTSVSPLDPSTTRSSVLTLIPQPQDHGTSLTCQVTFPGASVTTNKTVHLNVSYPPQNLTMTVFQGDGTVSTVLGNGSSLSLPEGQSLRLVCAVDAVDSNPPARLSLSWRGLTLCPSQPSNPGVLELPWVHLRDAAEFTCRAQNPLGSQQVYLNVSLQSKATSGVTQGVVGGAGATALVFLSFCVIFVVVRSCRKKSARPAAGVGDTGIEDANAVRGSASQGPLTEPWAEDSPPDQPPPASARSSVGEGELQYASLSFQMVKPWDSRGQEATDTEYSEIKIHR

Trypanosoma cruzi = assay: Trypanosoma cruzi phosphomannomutase and mannose-1-phosphate guanylyltransferase assay; type: functional; details: 10 µM
[5] = biological target: T2, Arginase-2, mitochondrial (Homo sapiens) (UniProt P78540); assay: in vitro enzyme assay to detect the production of urea directly proportional to the activity of Arginase II; type: functional; details: 33.3 µM; further: in the data most compounds retested in dose-response had high values
T2 sequence (whole entry): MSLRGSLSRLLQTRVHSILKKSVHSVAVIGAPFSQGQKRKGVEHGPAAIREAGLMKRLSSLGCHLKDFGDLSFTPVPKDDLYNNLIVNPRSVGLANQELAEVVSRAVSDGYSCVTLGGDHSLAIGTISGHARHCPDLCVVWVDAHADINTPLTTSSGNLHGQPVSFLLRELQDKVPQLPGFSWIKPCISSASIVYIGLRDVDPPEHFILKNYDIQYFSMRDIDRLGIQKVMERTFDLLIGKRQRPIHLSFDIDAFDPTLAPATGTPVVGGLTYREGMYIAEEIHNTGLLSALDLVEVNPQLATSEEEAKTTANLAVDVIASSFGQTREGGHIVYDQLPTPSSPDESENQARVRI

[6] = biological target: T3, Proteasome subunit beta (Trypanosoma cruzi) (UniProt O96673); assay: Trypanosoma cruzi proteasome chymotrypsin-like activity (TcProtChymo) assay.; further: in the data most compounds retested in dose-response had high values; type: functional; details: 9.37 µM
T3 sequence (whole entry): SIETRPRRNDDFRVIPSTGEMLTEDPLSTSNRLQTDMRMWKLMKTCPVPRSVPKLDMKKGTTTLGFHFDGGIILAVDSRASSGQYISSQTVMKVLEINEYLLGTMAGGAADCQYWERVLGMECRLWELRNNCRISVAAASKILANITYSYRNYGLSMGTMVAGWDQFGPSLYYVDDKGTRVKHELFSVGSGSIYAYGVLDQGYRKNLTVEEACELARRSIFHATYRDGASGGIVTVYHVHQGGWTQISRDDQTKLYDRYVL

Homo sapiens = species on record: Homo sapiens; assay: To identify inhibition of the IFN signalling (Jak-Stat) pathway via expression of an eGFP reporter gene under the control of an IFN-stimulated response element (ISRE) containing MxA promoter.; type: functional; details: 30 µM
[7] = biological target: T4, Tyrosyl-tRNA synthetase, putative (Trypanosoma cruzi (strain CL Brener)) (UniProt Q4DSP6); assay: Trypanosoma cruzi tyrosyl tRNA synthetase (TcYRS) _High Tyrosine SOP; type: functional; details: 30 µM; further: in the data most compounds retested in dose-response had high values
T4 sequence (whole entry): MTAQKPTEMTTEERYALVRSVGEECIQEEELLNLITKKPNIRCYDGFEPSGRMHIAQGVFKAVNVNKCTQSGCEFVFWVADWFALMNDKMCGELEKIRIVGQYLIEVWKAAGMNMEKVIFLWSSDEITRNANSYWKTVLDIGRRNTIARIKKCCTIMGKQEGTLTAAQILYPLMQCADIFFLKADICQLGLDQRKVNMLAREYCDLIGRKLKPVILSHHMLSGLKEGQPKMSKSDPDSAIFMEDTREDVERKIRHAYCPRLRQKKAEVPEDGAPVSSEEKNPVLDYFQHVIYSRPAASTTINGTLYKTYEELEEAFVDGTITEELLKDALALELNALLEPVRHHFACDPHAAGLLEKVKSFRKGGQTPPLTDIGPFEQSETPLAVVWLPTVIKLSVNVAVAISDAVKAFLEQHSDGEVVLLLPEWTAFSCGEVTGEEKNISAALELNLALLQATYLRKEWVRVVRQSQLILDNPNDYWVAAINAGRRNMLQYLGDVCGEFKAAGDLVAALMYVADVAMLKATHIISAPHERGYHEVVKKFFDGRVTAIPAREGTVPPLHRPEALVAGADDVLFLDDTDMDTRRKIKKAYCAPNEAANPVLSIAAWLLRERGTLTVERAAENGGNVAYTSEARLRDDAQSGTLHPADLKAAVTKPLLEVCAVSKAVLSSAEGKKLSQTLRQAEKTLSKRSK

[8] = biological target: T4, Tyrosyl-tRNA synthetase, putative (Trypanosoma cruzi (strain CL Brener)); assay: Trypanosoma cruzi tyrosyl tRNA synthetase (TcYRS) SOP; type: functional; details: 30 µM
[9] = biological target: Chromo domain-containing protein 1 (Saccharomyces cerevisiae (strain ATCC 204508 / S288c) (Baker's yeast)) (UniProt P32657); assay: ScCHD-1 Enzyme Inhibition Assay; type: functional; details: 30 µM; further: in the data most compounds retested in dose-response had high values
Chromo domain-containing protein 1 (Saccharomyces cerevisiae (strain ATCC 204508 / S288c) (Baker's yeast)), sequence (P32657 whole entry, the tested form may be a part): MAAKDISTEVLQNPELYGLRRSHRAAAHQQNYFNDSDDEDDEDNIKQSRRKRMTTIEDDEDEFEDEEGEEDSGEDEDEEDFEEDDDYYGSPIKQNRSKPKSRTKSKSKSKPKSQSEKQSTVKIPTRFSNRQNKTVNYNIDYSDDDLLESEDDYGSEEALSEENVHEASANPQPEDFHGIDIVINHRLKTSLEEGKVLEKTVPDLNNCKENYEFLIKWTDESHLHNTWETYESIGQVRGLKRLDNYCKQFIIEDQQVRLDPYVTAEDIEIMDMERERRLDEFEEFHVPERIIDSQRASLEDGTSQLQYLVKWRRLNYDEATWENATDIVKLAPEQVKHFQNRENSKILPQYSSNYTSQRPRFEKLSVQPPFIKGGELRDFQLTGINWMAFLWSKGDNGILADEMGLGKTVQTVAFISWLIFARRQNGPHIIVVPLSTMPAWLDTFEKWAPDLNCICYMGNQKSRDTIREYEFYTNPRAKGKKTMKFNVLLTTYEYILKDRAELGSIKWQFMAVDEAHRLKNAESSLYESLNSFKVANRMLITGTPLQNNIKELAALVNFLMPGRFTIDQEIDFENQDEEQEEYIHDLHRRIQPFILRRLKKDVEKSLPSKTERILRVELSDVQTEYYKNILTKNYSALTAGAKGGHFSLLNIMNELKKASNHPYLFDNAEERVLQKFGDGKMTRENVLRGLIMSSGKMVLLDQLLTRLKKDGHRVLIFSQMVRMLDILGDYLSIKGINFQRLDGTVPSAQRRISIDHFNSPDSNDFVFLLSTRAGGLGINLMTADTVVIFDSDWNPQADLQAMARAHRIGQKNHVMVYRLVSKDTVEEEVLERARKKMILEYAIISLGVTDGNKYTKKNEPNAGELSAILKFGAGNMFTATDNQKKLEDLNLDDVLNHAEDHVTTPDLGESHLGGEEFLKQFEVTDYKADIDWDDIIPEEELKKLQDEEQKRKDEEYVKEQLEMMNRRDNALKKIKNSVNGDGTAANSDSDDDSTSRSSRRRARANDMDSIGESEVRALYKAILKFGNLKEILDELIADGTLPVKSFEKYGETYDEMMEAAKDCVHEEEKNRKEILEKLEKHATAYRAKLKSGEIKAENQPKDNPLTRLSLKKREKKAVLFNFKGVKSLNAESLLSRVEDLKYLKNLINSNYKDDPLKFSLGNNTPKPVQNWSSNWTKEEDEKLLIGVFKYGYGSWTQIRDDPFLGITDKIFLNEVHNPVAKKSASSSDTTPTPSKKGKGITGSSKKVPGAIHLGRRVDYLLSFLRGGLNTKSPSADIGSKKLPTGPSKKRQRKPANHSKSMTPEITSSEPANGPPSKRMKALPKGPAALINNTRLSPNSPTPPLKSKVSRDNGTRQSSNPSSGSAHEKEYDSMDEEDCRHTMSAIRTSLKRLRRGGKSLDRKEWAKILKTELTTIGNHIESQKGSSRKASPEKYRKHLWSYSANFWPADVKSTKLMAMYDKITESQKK

Protein translocase subunit SecA (Escherichia coli (strain K12)), sequence (P10408 whole entry): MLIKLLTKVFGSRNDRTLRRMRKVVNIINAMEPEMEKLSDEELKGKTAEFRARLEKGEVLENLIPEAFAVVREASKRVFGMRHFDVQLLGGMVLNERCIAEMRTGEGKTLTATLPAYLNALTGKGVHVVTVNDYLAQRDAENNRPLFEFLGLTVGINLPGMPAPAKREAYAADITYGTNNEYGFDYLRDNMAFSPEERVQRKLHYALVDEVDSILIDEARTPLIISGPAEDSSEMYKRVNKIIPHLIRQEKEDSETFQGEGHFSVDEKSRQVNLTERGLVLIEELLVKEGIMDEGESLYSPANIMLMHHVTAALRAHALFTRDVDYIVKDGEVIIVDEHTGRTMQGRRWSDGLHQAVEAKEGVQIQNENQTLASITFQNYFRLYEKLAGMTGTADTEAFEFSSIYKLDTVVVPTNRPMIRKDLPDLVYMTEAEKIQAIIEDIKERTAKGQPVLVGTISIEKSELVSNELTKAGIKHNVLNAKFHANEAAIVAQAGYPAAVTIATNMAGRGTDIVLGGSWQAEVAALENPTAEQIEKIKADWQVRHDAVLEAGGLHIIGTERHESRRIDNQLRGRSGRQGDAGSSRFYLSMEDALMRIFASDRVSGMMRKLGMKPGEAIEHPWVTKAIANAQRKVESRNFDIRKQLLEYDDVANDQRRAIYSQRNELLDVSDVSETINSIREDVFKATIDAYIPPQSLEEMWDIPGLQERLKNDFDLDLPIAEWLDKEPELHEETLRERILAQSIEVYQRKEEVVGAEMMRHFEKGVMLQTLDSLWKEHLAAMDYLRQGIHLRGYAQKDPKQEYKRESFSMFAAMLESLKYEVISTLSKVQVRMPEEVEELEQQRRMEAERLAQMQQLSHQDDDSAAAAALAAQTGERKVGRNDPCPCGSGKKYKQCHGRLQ

| SMILES | Percent Effect [1] | Percent Effect [2] | Percent Effect [3] | Percent Effect [4] | Percent Effect (Trypanosoma cruzi) | Percent Effect [5] | Percent Effect [6] | Percent Effect (Homo sapiens) | Percent Effect [7] | Percent Effect [8] | Percent Effect [9] |
| --- | --- | --- | --- | --- | --- | --- | --- | --- | --- | --- | --- |
| Cc1cnn(CC2CCCN2C(=O)c2cc(C)no2)c1 (configuration not stated) | -7.95% | 5.26% | -9.36% | 0.94% | -8.12% | 0.36% | -4.65% | 2.42% | -0.493% | -8.64% | 10.5% |
| CN(Cc1ccccn1)C1COC2(CCN(Cc3cccnc3)CC2)C1 (configuration not stated) | -2.78% | 16% | -2.32% | -9.58% | 4.72% | 49.2% | 12.1% | 17.1% | 5.32% | 16.7% | -7.71% |
| O=C(COCc1nc(-c2ccncc2)no1)N1CCCCCC1 | -5.55% | 5.2% | -3.82% | 21.3% | -35.1% | -55.2% | 8.65% | 15.5% | 5.38% | 13.6% | 120% |
| Cc1cnn(Cc2cc(F)ccc2F)c1NC(=O)C1COCCO1 (configuration not stated) | -7.31% | 2.67% | 1.44% | 22.4% | 0.876% | 4.17% | 5.75% | 5.83% | 4.92% | 13.6% | -4.84% |
| Cc1c(C(=O)NCC2CCCO2)nnn1-c1cccc2c1CCN(C)C2 (configuration not stated) | -7.71% | 2.63% | -11.9% | -4.47% | -1.27% | 2.37% | 6.42% | 27.2% | -1.06% | -2.6% | 88% |
| CNc1cc(CCNC(=O)c2cccnc2)nc(-c2ccncc2)n1 | -1.87% | 9.46% | 12.1% | 1.21% | -6.13% | 2.09% | 12% | -0.444% | 4.3% | 6.49% | -5.16% |
| Cc1nc(CCNC(=O)NCc2ccc(N(C)C)nc2)cs1 | -4.75% | 13.5% | -4.65% | 3.94% | 1.79% | -0.401% | 12.1% | -114% | 9.36% | 16.1% | -4.66% |
| O=C(CCn1cccn1)N1CCN(CC(F)F)CC1 | -2.93% | 16.2% | -2.79% | -4.78% | -0.836% | 0.554% | 4.13% | 14.6% | 9.9% | 25.6% | -5.97% |
| Fc1cccnc1OC[C@@]12CCO[C@@H]1CCN(CC1CCOCC1)C2 | -3.83% | 8.11% | -6.9% | 22.7% | 4.01% | -0.744% | 14.3% | 12.2% | 6.45% | 13.6% | -9.09% |
| CN(C)c1ccc(CN(CCCn2ccnc2)Cc2c[nH]cn2)cc1 | -6.31% | 17.6% | -10.4% | 5.43% | 3.16% | -6.26% | 12.5% | 8.69% | 8.6% | 19.5% | -30.5% |
| CC(=O)NC1CCCN(C(=O)Nc2cnc3c(cnn3C(C)C)c2)C1 (configuration not stated) | -3.14% | 16.2% | 0.9% | 4.02% | -4.55% | -1.29% | 12.2% | 5.99% | 7.92% | 23.2% | -5.36% |
| COc1ccc(CNCCc2cc(F)cc3c2OCOC3)cc1O | -5.67% | 4.17% | -9.01% | 0.774% | -2.62% | -0.883% | 4.74% | 2.67% | 3.16% | 5.13% | -2.11% |
| Cc1oc(-c2ccsc2)nc1CC(=O)NCCS(C)(=O)=O | -3.85% | 5.2% | 2.35% | 5.36% | -2.26% | -4.14% | 9.48% | 3.37% | -1.07% | 6.17% | -2.55% |
| Cc1nnc(NC(=O)NCc2cccnc2N(C)C)s1 | -3.62% | 13% | -1.32% | 4.98% | 5.24% | 4.27% | 11.2% | 4.88% | 6.8% | 21.9% | -9.15% |
| Cc1nnc(CN2CCCC(c3cc(C(N)=O)[nH]n3)C2)o1 (configuration not stated) | -3.02% | -5.41% | 0.969% | 11.5% | -1.23% | 0% | -2.34% | 2.07% | -1.48% | -1.24% | 1.61% |
| Cc1ccc(N2CC[C@H]3C[C@@H](C(=O)N4CCOCC4)O[C@H]3C2)nn1 | -2.71% | 13.5% | -1.79% | -1.51% | -0.293% | -0.319% | 11.6% | -4.87% | 10.8% | 15.4% | -1.79% |
| Cc1ccccc1CNC(=O)CN1CCN(Cc2nccn2C)CC1 | -1.84% | 21.6% | -6.67% | 6.22% | 2.74% | -10.8% | 18.4% | 2.02% | 8.37% | 25.9% | -9.21% |
